Here are results for 97 compounds from PubChem BioAssay AID2315 (National Center for Advancing Translational Sciences (NCATS), 2010).

The campaign covered roughly 290,000 compounds. About 27,000 (9.3%) were called active. What follows is part of a selection rich in actives, with near analogues and random picks from the rest. Values without a mark were called inactive. Cut-off read from the data, not from the text of the source: active = inhibition mostly above about 28% (no sharp cut-off); inactive = mostly below about 43%.

This test in a line: A qHTS for Small Molecule Inhibitors of Shiga Toxin. For inhibition: 0% is about no effect. The following applies: Vero cells, Shiga toxin protein synthesis inhibition reporter; at 38.7 µM, stronger effect = higher value.
On to `C=CCCN(C(Cc1ccccc1)C(=O)OC)S(=O)(=O)c1cc(Br)ccc1Br` (configuration not stated), for which the inhibition is 2.22%. `CN(C)c1ccc(N/C=C/C(=O)C(F)(F)F)cc1`: the inhibition is 71.1%. With `O=S(O)S(=O)(=O)O` the figure was 6.15%. Turning to `COc1ccc(Nc2ncnc3sc(-c4ccccc4)cc23)c(OC)c1`, the inhibition was 4.65%.

Consider `O=C(Nn1cnc2ccccc2c1=O)c1ccccc1`, for which the inhibition is 58.6%.

On to `Brc1ccc(C2=NCCC(c3ccccc3)O2)cc1` (configuration not stated), for which the inhibition result is “inactive”. `COc1ccc(C)cc1Nc1n[n+](-c2ccccc2)c(-c2cccc(Cl)c2Cl)s1`: the inhibition was -3.92%. With `CCOC(=O)c1cnc2ccc(F)cc2c1Nc1ccc2c(c1)OCCO2`, the inhibition is 35% (active). With `CC(C)(C)c1ccc(OC(=O)N2CCCCC2)cc1` the figure was 104% (active); with `C[C@H](NC(=O)c1nc[nH]c1C(=O)NCC(=O)OC(C)(C)C)c1ccccc1`, -2.69%; with `COc1ccc(-c2ccc(CCC(=O)O)n2-c2ccc(O)cc2)cc1`, 4.87%. As to `COc1cccc(OCC(O)CNC(=O)c2oc3c(C)c(C)ccc3c2C)c1` (configuration not stated), the inhibition is -9.45%. For `CCN(CC)CCN(C(=O)c1cc(Cl)sc1Cl)c1nc2cc3c(cc2s1)OCO3`, the inhibition is 6.7%. `O=C(CN(Cc1ccccc1)C(=O)CCC(=O)Nc1ccccn1)NCCc1ccccc1`: the inhibition was -11.7%. Take `O=C(c1ccc(F)cc1)N1CCCC(C(=O)N2CCCCC2)C1` (configuration not stated): the inhibition is 4.46%. With `N[C@@H](Cc1ccccc1)C(=O)N1CCC(C(=O)NCC(=O)Nc2ccc(F)cc2)CC1` the figure was 9.91%; with `O=C(CN1C(=O)CSC1=O)N1CCCC(Nc2ccc(F)cc2)C1` (configuration not stated), 0.485%. Under `CC(C)c1ccc(S(=O)(=O)N2CCN(C(=O)c3ccc(N4CCCC4)c([N+](=O)[O-])c3)CC2)cc1` stands 25.8%. With `Cc1ccc(C(=O)Nc2nc(N)n(-c3ccccc3)n2)cc1` the figure was 38.4% (active). For `Cc1nn(CC(=O)NCCc2ccccc2)c(=O)c2cc3occc3n12`, the inhibition is -3%. Under `O=C(CSc1nnc(CNC(=O)c2ccc(F)cc2)o1)Nc1ccc2c(c1)OCO2` stands -2.6%; under `c1ccc(CN2CCC(N=C3NN=C(c4ccc5c(c4)OCCO5)CS3)CC2)cc1`, 116% (active).

As for `Cc1cc(-c2ccc(C)c(S(=O)(=O)NCCCN(Cc3ccccc3)C(C)C)c2)on1`, the inhibition was -6.03%. Under `COCc1ccc(C(=O)NC2CC(C)(C)Cc3c2cnn3-c2ccc(C)cc2)o1` (configuration not stated) stands 21.9%. Consider `Cc1nc(-c2ccccc2)sc1-c1nnc(C2CC2)o1`, for which the inhibition is 87.2% (active). With `CCSc1nc2sc3c(c2c(=O)n1-c1ccc(C)cc1)CCN(C)C3`, the inhibition is -6.21%. Under `O=C(CC(c1ccccc1)c1ccccc1)NCC(O)c1ccc([N+](=O)[O-])cc1` (configuration not stated) stands -4.27%; under `Cc1ccc(SCCSc2ncccn2)cc1`, 38.6% (active); under `Cc1ccc(C)c(-n2cc(CN3CCN(C(=O)c4ncn[nH]4)CC3)c(-c3ccccc3)n2)c1`, 8.93%.

With `CCOCCCn1c(SCC(=O)Nc2cc(OC)ccc2OC)nc2ccccc2c1=O`, the inhibition was -1.05%. With `COc1ccc(OC)c(CCNC(=O)CCn2ccc3cc(S(=O)(=O)N4CCCC4)ccc32)c1`, the inhibition was 1.48%. `CCn1c2ccc(F)cc2c2nnc(SCCN3CCOCC3)nc21`: the inhibition is -3.64%.

For the compound `COc1cc(C(=O)NCc2cc3cc(Cl)ccc3n2C)cc(OC)c1OC`, the inhibition was -6.37%.

Turning to `COc1ccc(S(=O)(=O)NC(C)C(=O)NCc2ccncc2)cc1Cl` (configuration not stated), the inhibition was -1.67%. For `CCc1cc2c(=O)n(-c3ccccc3)c(SCC(=O)O)nc2s1`, the inhibition was -7.15%. Turning to `S=C1NC(c2ccccc2)=NCN1c1ccc(Br)cc1`, the inhibition was 29.2%. `CCOC(=O)c1c(C)[nH]c(C)c1S(=O)(=O)NCCCc1ccco1`: the inhibition was -3.37%. As for `Brc1ccc2nc(N3CCCC3)sc2c1`, the inhibition was 133% (active). In the case of `O=S(=O)(Nc1ccccc1)c1ccc(NS(=O)(=O)c2cccs2)cc1`, the inhibition is -2.44%. With `CCOc1ccc(S(=O)(=O)Nc2ccc(OC)nc2)cc1` the figure was 33.9%; with `COC(=O)C(C)n1cnc2c(nnn2-c2ccc(F)cc2)c1=O` (configuration not stated), 8.93%; with `O=S(=O)(Cc1cc(Cl)nc(-c2cccnc2)n1)c1ccccc1`, 40.3%. Turning to `Cc1ccccc1OCC(=O)NNC(=O)c1cc(S(=O)(=O)N(C)C)ccc1N1CCCC1`, the inhibition was -3.25%. For the compound `COc1ccc(-c2csc(Nc3ccc(O)cc3)n2)cc1`, the inhibition was 92.3% (active). Regarding `COc1cccc(NC(=O)C/C(C)=N/NC(=O)C2CCCCC2)c1`, the inhibition was 5.94%. As to `CCN(CC)c1ccc(C(=O)N/N=C/c2ccc(N3CCOCC3)cc2)cc1`, the inhibition was -11.2%. For the compound `Cc1ccc(C)c(NC(=O)CCC(=O)NNC(=O)c2cccs2)c1`, the inhibition is -2.76%.

As to `CCOC(=O)c1sc(=NC(=O)/C=C/c2cccs2)n(C)c1C`, the inhibition was 88% (active). For the compound `CCOC(=O)Cc1ncccc1C(=O)Nc1ccc(OC)cc1`, the inhibition was 6.55%. Turning to `Cc1ccc(-n2nc3c(c2NC(=O)c2ccc4c(c2)OCO4)CSC3)c(C)c1`, the inhibition was 1.3%. On to `NS(=O)(=O)c1cccc(NC(=O)CC23CC4CC(CC(Br)(C4)C2)C3)c1`, for which the inhibition is -9.01%. Under `COc1ccc(C(=O)Cc2cnn(-c3ccccc3)c2)c(O)c1` stands 104% (active); under `Cc1ccc(C(=O)NNC(=O)c2cccs2)cc1`, 86.5% (active); under `Cc1cccnc1NC(=O)Cn1c(=O)oc2ccccc21`, 30.2%. Under `Cc1ccc(NC(=O)c2cc(-c3ccccc3O)n[nH]2)cc1C` stands 40.6%; under `CC(=O)[C@@]12O[C@@H]1C[C@H]1[C@@H]3CC[C@H]4C[C@@H](O)CC[C@]4(C)[C@H]3CC[C@@]12C`, 33.3%. `Cc1cc(C(=O)COC(=O)C2CC2)c(C)n1-c1ccc(F)cc1`: the inhibition was 52.6% (active).

Consider `CN(C)C(=O)Oc1ccc2c(c1)O/C(=C\c1ccccc1)C2=O`, for which the inhibition is 62% (active).

With `CCOCCOC(=O)C(C)Oc1ccc(Oc2ncc(C(F)(F)F)cc2Cl)cc1` (configuration not stated), the inhibition was -6.29%.

Turning to `O=C(NCc1ccccc1)C1CCN(C(=O)Cc2ccccc2)CC1`, the inhibition was -23.8%. On to `O=C(CN(Cc1ccc(Br)cc1)S(=O)(=O)c1ccccc1)NCc1ccncc1`, for which the inhibition is -14.3%. With `CC(=O)Nc1ccc(NC(=O)CC2CCCC2)cc1`, the inhibition was 48.2% (active).

Regarding `COc1cc(/C=N/Nc2nc3ccccc3s2)ccc1O`, the inhibition is 62.5% (active).

As to `CC(=O)OCCN(CCCn1c(-c2ccncc2)nc2ccccc21)c1nc(-c2ccc(C)cc2)cs1`, the inhibition was -1.86%.

Take `CCOc1ccc(NC(=O)C(C)N2C(=O)c3ccccc3C2=O)cc1` (configuration not stated): the inhibition is -15.9%. For `COCCNC(=O)c1ccc2c(c1)ncn2-c1ccc(C)c(Cl)c1`, the inhibition was 19.9%.

Turning to `CC1CN(C(=O)CCC(=O)NCCCN2CCC(Cc3ccccc3)CC2)c2cc(Cl)ccc2O1` (configuration not stated), the inhibition was -10.8%. Regarding `CCOc1ccc(C(=O)Nc2ccc(S(=O)(=O)NCC3CCCO3)cc2)cc1OCC` (configuration not stated), the inhibition is 12.5%.

Regarding `O=C(Nc1nnc(C2CC2)s1)C1=NN(C2CCS(=O)(=O)C2)C(=O)CC1` (configuration not stated), the inhibition is -18%. With `O=C(NCCCO)c1cc2c([nH]c3ccccc32)c(-c2ccc(F)cc2)n1`, the inhibition was -5.91%. Take `Oc1ccccc1-c1cc(-c2ccc(Cl)cc2)n[nH]1`: the inhibition is 151% (active). Under `COc1ccc(S(=O)(=O)N2CN(CCc3ccc(OC)c(OC)c3)c3nc4ccccc4nc32)cc1` stands -10.2%.

With `COc1cc(NC(=O)C2CCN(c3cnccn3)CC2)cc(OC)c1`, the inhibition is -1.63%.

`O=Cc1c(NCCCN2CCCC2=O)c2ccccc2[nH]c1=O`: the inhibition was 7.22%.

Take `Cc1ccnc(NC(=O)c2ccc(Cl)c([N+](=O)[O-])c2)c1`: the inhibition was 50.2% (active). `Cc1c(CCC(=O)N[C@@H](CC(C)C)C(=O)O)c(=O)oc2c(C)c3oc4c(c3cc12)CCCC4`: the inhibition is -1.24%. With `CC(C)(C)OC(=O)NNc1c2ccccc2nc2ccccc12` the figure was 77%; with `Cc1ccc(OCC(=O)Nc2ccc(-c3nc4ncccc4o3)cc2)cc1`, 2.45%; with `Cc1occc1C(=O)NC1CCCN(Cc2ccc(CC(C)C)cc2)C1` (configuration not stated), -8.21%. As for `C[C@H](NC(=O)c1nc[nH]c1C(=O)NCC(=O)OC(C)(C)C)C(=O)OCc1ccccc1`, the inhibition was -5.08%. Under `C/C(=N\NC(=S)NC1CCCCC1)c1ccc(C)o1` stands 52.7% (active). `C(=N\n1cnnc1)/c1cccnc1`: the inhibition is 2.15%. With `Cc1ccc(SCCC(=O)Nc2cc(C)on2)cc1` the figure was -4.4%; with `O=C(O)CS/C(=C\c1ccc(F)cc1)c1nc2ccccc2s1`, 121% (active); with `O=C(NCC1CCCO1)/C(=C/c1ccc(Cl)cc1)NC(=O)c1ccccc1` (configuration not stated), -1.77%. For `COc1ccc(C(=O)Nc2ccc(CN3CCOCC3)cc2)cc1`, the inhibition is 80.4% (active). With `CC(OC(=O)c1ccc2noc(-c3ccccc3)c2c1)C(N)=O` (configuration not stated), the inhibition was 1.23%. `Oc1[nH]c2ccc(Br)cc2c1N=Nc1nn[nH]n1`: the inhibition is 2.43%. `Cc1cccc(N(CC(=O)Nc2ccc(-c3nc4ccc(C)cc4s3)cc2)S(C)(=O)=O)c1`: the inhibition is 146% (active). Take `CCCc1c(C(=O)N/N=C(\C)CCc2ccc(OC)cc2)nnn1-c1nonc1N`: the inhibition was -11%. `O=S(=O)(Oc1ccccc1C(=S)N1CCOCC1)c1ccc(Cl)cc1`: the inhibition is -36.2%.

With `CC(C)CNS(=O)(=O)c1ccc(OCC(=O)Nc2ccc3c(c2)OCO3)c(Cl)c1`, the inhibition is -2.63%. As to `Nc1ccccc1Sc1ccc(C(F)(F)F)cc1[N+](=O)[O-]`, the inhibition is -8.21%. With `O=C(Nc1nc(-c2ccncc2)cs1)C1COc2ccccc2O1` (configuration not stated) the figure was -4.34%; with `c1ccc2sc(NN=C3CCCC3)nc2c1`, 72.4% (active). As to `CCc1ccc(CN(C)C(=O)C2CCC(=O)N(Cc3cccc(OC)c3)C2)nc1` (configuration not stated), the inhibition was 22.8%. Regarding `Clc1ccc2nc(CSc3ccccc3)cn2c1`, the inhibition was 31.5% (active).
